Sampled rows, rich in hits. Any-hit rate of the full collection: about 6.6%.
Mtb FBA inh: inhibitors of M. tuberculosis fructose-bisphosphate aldolase | purified M. tuberculosis FBA, fluorescence read-out | inhibition, % at 1 µM | hit rate 2.3% among 360,000;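 further: 0% = vehicle and 100% = reference inhibitor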
Target sequence (P9WQA3 whole entry, looked up): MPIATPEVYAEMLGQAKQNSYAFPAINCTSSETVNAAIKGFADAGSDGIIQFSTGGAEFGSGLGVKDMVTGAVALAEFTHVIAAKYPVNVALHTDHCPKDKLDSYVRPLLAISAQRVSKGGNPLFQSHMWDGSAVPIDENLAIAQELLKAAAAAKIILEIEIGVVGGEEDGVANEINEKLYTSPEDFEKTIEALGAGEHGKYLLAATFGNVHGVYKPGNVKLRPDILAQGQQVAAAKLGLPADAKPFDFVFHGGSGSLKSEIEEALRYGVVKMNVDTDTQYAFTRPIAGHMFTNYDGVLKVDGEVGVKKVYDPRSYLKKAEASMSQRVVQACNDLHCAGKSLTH
BoNT A protease: BoNT A light chain protease inhibition; multiplex microsphere protease substrate cleavage, flow cytometry; inhibition, % at 10 µM; hit rate 0.17% among 360,000; AID 588499; in the data active means inhibition above about 30%; inconclusive means no clear call, values can overlap the other calls; further: plate controls were buffer without enzyme for full effect and enzyme alone for no effect
BoNT-F LC inh: BoNT F light chain protease inhibition; hit rate 0.22% among 360,000; Multiplex microsphere protease cleavage assay, flow cytometry; AID 588497; inhibition, % at 10 µM; in the data active means inhibition above about 35%, passing the limit was not always enough; inconclusive means no clear call, values can overlap the other calls; further: plate controls were buffer without enzyme for full effect and enzyme alone for no effect
Bead autofluor: flagged as autofluorescent in microsphere protease counterscreen. hit rate 3.1% among 360,000. compound autofluorescence counterscreen, microsphere flow cytometry; stronger effect = higher value. fluorescence intensity (no concentration beside the values). AID 624483; in the data active means fluorescence intensity above about 16000; inconclusive means no clear call, values can overlap the other calls
Anthrax LF inh2: anthrax lethal factor protease inhibition; multiplex microsphere protease cleavage assay, LF; hit rate 0.12% among 360,000; P15917; inhibition, % at 10 µM; AID 588501; in the data active means inhibition above about 30%; inconclusive means no clear call, values can overlap the other calls; further: plate controls were buffer without enzyme for full effect and enzyme alone for no effect
GDH-TPI counter-1: GDH-TPI coupled enzyme inhibition counter-screen; inhibition, % at 4.8 µM; hit rate 1.2% among 360,000; GDH-TPI coupled enzyme counterscreen, NADH absorbance; in the data active means inhibition above about 30%;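 further: 0% = DMSO wells and 100% = wells lacking the enzyme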
Mtb FBA inh conf: confirmation of M. tuberculosis fructose-bisphosphate aldolase inhibitors; shares compounds with Mtb FBA inh; purified M. tuberculosis FBA, fluorescence read-out; inhibition, % at 1 µM; hit rate 78% among 5,600;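 further: 0% = vehicle wells and 100% = reference inhibitor wells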
GDH-TPI counter-2: inhibits GDH-TPI coupling enzymes, flagging Mtb FBA hits | shares compounds with Mtb FBA inh | inhibition, % at 1 µM | hit rate 81% among 5,600 | GDH-TPI coupled enzyme counterscreen, fluorescence; in the data active means inhibition above about 10%
GDH-TPI DR: GDH-TPI dose response counter-screen for Mtb FBA; shares compounds with Mtb FBA inh; GDH-TPI coupled enzyme assay, fluorescence, artifact counterscreen; IC50, µM; hit rate 79% among 170; AID 652145; call rule not given here
* hit, by the source's call; u = inconclusive; x = not tested or not shown; + = active, no number. Unless noted, no stated cut-off is given here; in the data, active means inhibition above about 27%; inactive means the rest.

SMILES	Mtb FBA inh	BoNT A protease	BoNT-F LC inh	Bead autofluor	Anthrax LF inh2	GDH-TPI counter-1	Mtb FBA inh conf	GDH-TPI counter-2	others
Cc1c(Cc2ccccc2)c(=O)oc2c(C)c(OCC(=O)N3CCC(C(=O)O)CC3)ccc12	107*	0	-5	5941	1	21	60*	32*
CCN(CC)S(=O)(=O)c1ccc(NC(=O)c2ccc(OCC3CCCO3)cc2)cc1 (centres undefined)	1	0	-4	2945	-2	10	x	x
N#Cc1cc2c(ccc3ccccc32)oc1=O	73*	0	-2	2599	-3	1	168*	141*
COc1ccc2oc(=O)c(C(=O)N3CCN(c4ccccc4)CC3)cc2c1	2	0	6	4094	0	14	x	x
CC(/C=C/c1ccc(O)cc1)=NNc1ccccc1	0	0	-4	2811	-2	24	x	x
Cc1cccc(NC(=S)NC(=O)/C=C/c2ccco2)c1	5	0	-4	4810	-1	6	x	x
Brc1cc2c(cc1C1Nc3ccccc3C3C=CCC31)OCO2 (centres undefined)	1	0	0	2442	-1	3	x	x
Cc1ccc(NC(=O)CSc2nc3c(c(=O)[nH]2)CCCC3)cc1C	-2	-1	-2	6586	0	-3	x	x
COc1ccc2[nH]c3c(=O)n4c(nc3c2c1)SCC4	50*	-1	0	4466	4	8	12	10
Cc1ccc2nc(-c3ccccc3)cc(C(=O)NCC3CCCO3)c2c1 (centres undefined)	41*	-2	-11	3659	u	7	81*	86*
CC1CC(C)CN(C(=O)/C(=C\c2ccccc2)c2ccccc2)C1 (centres undefined)	-1	0	-2	1873	1	16	x	x
c1ccc(-c2nc3ccccc3o2)nc1	29*	1	-4	2870	-1	-5	7	1
O=C(NCCN1CCOCC1)c1cnn2c(-c3ccccc3)cc(-c3ccccc3)nc12	20	1	0	8272	4	14	x	x
COc1ccc(NC(=O)C2c3ccccc3OCC(=O)N2CCc2ccccc2)cc1 (centres undefined)	x	0	0	6330	-6	x	x	x
Cc1ccc2c(c1)c1c(c(=O)n(-c3ccccc3)c(=O)n1CC(=O)NCC1CCCO1)n2C (centres undefined)	56*	0	-11	5632	-2	-3	76*	52*
C=CCC(C(=O)Oc1c(C(C)(C)C)cc(C)cc1C(C)(C)C)c1ccccc1 (centres undefined)	-1	0	1	3321	-1	4	x	x
COc1ccc(NC(=S)Nc2cccc3ccccc23)cc1OC	42*	4	-1	4823	-2	7	35*	33*
CCOC(=O)C1CCN(S(=O)(=O)c2ccc3c4c(cccc24)C(=O)N3)CC1	41*	-1	-1	6168	-6	4	+	+
COc1ccccc1Cc1c(-c2ccc(OC)c(OC)c2)nc2cc(C)c(Br)c(C)n12	x	2	-1	4221	-16	x	x	x
COC(=O)Cc1c(C)c2ccc(OC3CCCCC3=O)c(C)c2oc1=O (centres undefined)	108*	-2	u	3913	7	5	24	17*
Cc1nc2cc(-c3cccs3)[nH]n2c(=O)c1C	46*	4	5	17502*	-7	2	11	2	GDH-TPI DR=5.7*
COc1ccc(-c2nc(CN3CCN(c4cc(C)nc(C)c4)CC3)c(C)o2)c2ccccc12	67*	-1	0	3393	-5	2	45*	43*
O=C(CC1C(=O)NCCN1Cc1c(F)cccc1Cl)NCCCN1CCCC1=O (centres undefined)	3	-2	1	5048	1	-12	x	x
N#Cc1c2c(c(NCCCN3CCOCC3)n3c1nc1ccccc13)CCC2	27*	0	-7	3141	-5	14	52*	60*
CCCCCCSC1=C(C#N)C(=O)NC2(CCCCC2)S1	-6	-1	-7	4537	0	13	x	x
SMILES	Mtb FBA inh	BoNT A protease	BoNT-F LC inh	Bead autofluor	Anthrax LF inh2	GDH-TPI counter-1	Mtb FBA inh conf	GDH-TPI counter-2	others
Cc1ccc(CNC(=O)c2ccccc2N)cc1	60*	1	1	19203*	0	-10	80*	60*
COc1cc(/C=C2\CCC(C3CCCC3)C2=O)ccc1OC(C)C (centres undefined)	3	2	3	3596	-2	-1	x	x
CC(C)c1ccc(C2CC(=O)c3cnc(NC(=O)c4ccco4)nc3C2)cc1 (centres undefined)	0	0	0	5265	-2	6	x	x
Cc1ccc(-c2nc3c(c(=O)[nH]c(=O)n3Cc3ccccc3)n2Cc2ccccc2)o1	38*	1	-5	4227	-2	10	153*	133*
COCCn1nnnc1C(c1cccs1)N1CCN2CCCC2C1 (centres undefined)	0	1	-2	4481	-3	-10	x	x
N=c1c(S(=O)(=O)c2ccccc2)cc2c(=O)n3ccccc3nc2n1CC1CCCO1 (centres undefined)	69*	2	4	4435	2	16	+	+
CCOC(=O)N1CCC(NC(=O)c2cc3cc4cc(OC)ccc4nc3o2)CC1	86*	0	5	4555	0	17	24	-5
CCOC(=O)c1sc(NC(=O)CSc2ncn(-c3ccccc3)n2)nc1C	2	1	4	4318	3	8	x	x
CCOC(=O)c1c(NC(=O)C2C3C=CC(C3)C2C(=O)O)sc2c1CCC(CC)C2 (centres undefined)	34*	0	-6	2061	-2	14	-1	2
COc1ccc(Cn2cc(CN3CC(N4CC=CC4)CS3(=O)=O)nn2)cc1 (centres undefined)	x	0	0	5179	-2	x	x	x
Cc1ccn2cc(CCNC(=O)C3CC=CCC3C(=O)O)nc2c1 (centres undefined)	31*	-1	-6	4865	0	4	+	+
COc1ccccc1-n1c(C)c(C(=O)O)c2cc(OC)c3ccccc3c21	27*	-2	8	3800	0	1	87*	82*
CC(C)c1nc2oc3c(=O)[nH]cnc3c2c2c1COC(C)(C)C2	44*	0	-2	4091	1	5	196*	182*
CC1(C)CC(NC(=O)C23CCC(C)(C(=O)C2=O)C3(C)C)CC(C)(C)N1 (centres undefined)	-1	0	-3	4471	5	-6	x	x
CCOc1cccc(-c2cc(NCCc3ccccn3)n3nccc3n2)c1	35*	8	-49	2244	-28	7	87*	71*
OCCN1CCN(c2ncnc3c2ncn3[C@H]2CN(Cc3cccc(C(F)(F)F)c3)C[C@@H](CO)O2)CC1	-1	0	-3	3786	3	1	x	x
Cc1nn(-c2ccc(F)cc2)c(Cl)c1/C=C/C(=O)OCC(=O)Nc1c(F)c(F)c(F)c(F)c1F	1	0	-4	2533	0	-4	x	x
Cc1cc(C(F)(F)F)nn1CC(=O)Nc1ccc2c(c1)OCO2	1	1	-7	5961	4	0	x	x
c1ccc(CNc2c(-c3cccc(SC4CCCCC4)c3)nc3ccccn23)cc1	46*	0	-4	2821	-5	16	100*	65*
O=C(Nc1ccccc1)Nc1nnc([C@@H]2C[C@H](O)[C@@H](CO)O2)s1	0	0	1	3405	-3	1	x	x
Nc1cc(C(Cl)=C(Cl)Cl)c(S(N)(=O)=O)cc1S(N)(=O)=O	3	1	5	5416	5	14	x	x

Screens as filed in PubChem.
